Drawing on PubChem BioAssay (EPA / NIEHS), this text covers AC50 and outcome for 14 compounds.

Several values for one entry are separate records, joined by “and”; a condition that tells them apart may be missing. Identical values can stand only once. Results filed as inconclusive are left out. The source holds several records for some structures; these can differ, active in one and inactive in another. Activity calls are given as the source filed them. How the source made its calls, unless noted: active means hit-call score of the fitted dose curve at least 0.9, where 1 is the maximum; inconclusive means response in the unintended direction; inactive means score below 0.9.

Read-out in experiment [1]: Cytochrome P450 (CYP24A1_1), CYP24A1 (gene 1591)
Description: LTEA_HepaRG_CYP24A1_1: Life Technologies and Expression Analysis (LTEA) Assay for Cytochrome P450 (CYP24A1_1) using HepaRG (AID 2283671; active means hit-call score of the fitted dose curve at least 0.9, where 1 is the maximum; inactive means score below 0.9). The following applies: mRNA level, 48 h; actives raise or lower the signal. The gist of the method: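 In this test, gene induction or suppression of CYP24A1 in human HepaRG liver cells is measured by qRT-PCR after 48 h chemical treatment (eight concentrations, maximum 100 uM). Values are fitted bidirectionally relative to DMSO.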

Experiment [2] in a line: CCTE_Padilla_ZF_144hpf_TERATOSCORE: (Legacy) CCTE's 144 Hour Post-fertilization zebrafish Assay Teratoscore, Padilla Lab (AID 2283679; active means hit-call score of the fitted dose curve at least 0.9, where 1 is the maximum; inactive means score below 0.9;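 on AC50: zebrafish embryos with chorions exposed by immersion from 6-8 hpf to 5 dpf with daily renewal; teratogenicity score from eye scoring of death hatching and malformations at 144 hpf; higher score means more developmental defects relative to DMSO baseline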). The gist of the method: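 Larvae scored by eye at 144 hpf for death, hatching and malformations after a day in clean Hanks'. Before that, daily-renewed exposure at 80 uM (0.4% DMSO, 26C) from roughly 6-8 hpf through 5 dpf, 4 embryos per chemical.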

A short description of experiment [3]: CEETOX_H295R_MTT_cell_viability: Viability Assessment in the CeeTox HT-H295R MTT Assay (AID 2283718; active means hit-call score of the fitted dose curve at least 0.9, where 1 is the maximum; inactive means score below 0.9). An outline of the steps: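 MTT reduction (0.5 mg/ml, 4 h at 37 C; absorbance at 570 and 650 nm) gave viability as background-corrected percent change versus controls. H295R cells had 48 h forskolin (10 uM) prestimulation, then 48 h chemical exposure at 0.1% DMSO.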

Experiment [4] can be described thus: Tanguay_ZF_120hpf_ActivityScore_legacy: (Legacy) Oregon State University Tanguay Lab 120 Hour Post-fertilization zebrafish Assay Score for Activity (AID 2283742).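 On AC50: dechorionated Tropical 5D wild-type zebrafish embryos held singly per well; static exposure from 6 hpf until 120 hpf at 28 °C.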 The gist of the method: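 Embryos are staged, enzymatically dechorionated at 4 hpf, placed individually at 6 hpf, then held in test chemical (0.64% DMSO) at 28C until 120 hpf. Mortality and malformations are scored by brightfield, with non-mortality endpoints skipped for dead embryos.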

Experiment [5] concerns the target Luciferin 4-monooxygenase (Photinus pyralis) (UniProt P08659). Description: CCTE_Simmons_QuantiLum_inhib_2: CCTE's Firefly Luciferase Inhibition Assay, Simmons Lab (AID 2283767).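 On AC50: potency for inhibitors that lower luciferase luminescence relative to DMSO.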 An outline of the steps:
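Counter-screen for nonspecific enzyme inhibition: purified firefly luciferase incubated 30 min at 37C with chemicals up to 87.5 uM final, then luminescence measured after luciferin/dATP injection; activity fitted against DMSO baseline.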

Experiment [6] in a line: STM_H9_OrnithineISnorm_perc: Stemina devTOX quickPredict H9 human embryonic stem cell (hESC)-based Assay for Ornithine (ORN) Metabolite Biomarker, Normalized (AID 2283712; active means hit-call score of the fitted dose curve at least 0.9, where 1 is the maximum; inactive means score below 0.9;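 further: ornithine released into spent medium during last day measured by mass spectrometry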). An outline of the steps:
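Cells: undifferentiated H9 hESC. Dosing: 72 h, media replaced every 24 h. Sample: final 24-h conditioned media, 40% acetonitrile. Read: UPLC-HRMS ornithine area vs 13C standard, % DMSO control.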

Experiment [7] can be described thus: STM_H9_CystineISnorm_perc: Stemina devTOX quickPredict H9 human embryonic stem cell (hESC)-based Assay for Cystine (CYSS) Metabolite Biomarker, Normalized (AID 2283713; active means hit-call score of the fitted dose curve at least 0.9, where 1 is the maximum; inactive means score below 0.9). An outline of the steps:
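Secreted cystine was measured by UPLC-HRMS in H9 hESC medium after 72h compound exposure with 24-hourly replenishment. Values are standard-normalized areas relative to 0.1% DMSO.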

A short description of experiment [8]: STM_H9_OrnCyssISnorm_ratio: Stemina devTOX quickPredict H9 human embryonic stem cell (hESC)-based Assay for Ornithine (ORN):Cystine (CYSS) Ratio (AID 2283714). An outline of the steps: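 Steps: H9 hESCs in pluripotent state dosed 72h, medium plus compound renewed every 24h; conditioned medium from the final 24h deproteinized in 40% acetonitrile; ORN and CYSS quantified by UPLC-HRMS with C13 spike-ins; ratio relative to vehicle.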

Experiment [9] relates to chicken Androgen Receptor (AR), gene 422165. Description: ATG_chAR_XSP1: Attagene TRANS-FACTORIAL Multi-Species (XSP1) HepG2 Assay for chicken Androgen Receptor (AR) (AID 2283768). The gist of the method: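 HepG2 cells transiently transfected with multiplexed GAL4-UAS reporter units expressing chimeric chicken AR-Gal4; 3 nM 6-alpha-fluorotestosterone for partial AR stimulation; 24 h after dosing, reporter mRNA by RT-PCR and capillary electrophoresis, gain-of-signal versus DMSO.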

The test system of experiment [10] is zebrafish Androgen Receptor (AR), gene 100005148. Description: ATG_zfAR_XSP1: Attagene TRANS-FACTORIAL Multi-Species (XSP1) HepG2 Assay for zebrafish Androgen Receptor (AR) (AID 2283771). An outline of the steps:
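HepG2 cells were transiently transfected with a zebrafish AR-GAL4 reporter system and partially stimulated with 3 nM 6-alpha-fluorotestosterone. Reporter mRNA was measured after 24 h dosing by RT-PCR with capillary electrophoresis, and gain-of-signal was fitted relative to DMSO.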

Experiment [11] can be described thus: ArunA_CellTiter_hNC: Viability Assessment in the ArunA Biomedical's Oris Neural Crest (hNC) Cell Migration Assay (AID 2283752). The gist of the method:
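Viability of embryonic neural crest stem cells from the H9 line is scored 72 h after dosing, with DMSO as negative control and baseline. A drop in CellTiter Aqueous One signal indicates cytotoxicity.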

Experiment [12] can be described thus: ArunA_CellTiter_hNP: Viability Assessment in the ArunA Biomedical's Oris Neural Crest (hNC) Cell Migration Assay (AID 2283753). The gist of the method:
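H9-derived hNP1 neuroprogenitors, 60,000/well on Matrigel, cultured 16 h, then 72 h chemical exposure in test medium. Cell titer via CellTiter Aqueous One; positive-direction fit vs DMSO.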

A short description of experiment [13]: ArunA_Migration_hNP: ArunA Biomedical's Oris Neuroprogenitor (hNP) Cell Migration Assay (AID 2283754). The gist of the method:
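Human H9-derived hNP1 neuroprogenitors on Matrigel with LIF/bFGF, plated around seeding stoppers for 16 h at 37C; stoppers removed at start of 72 h chemical exposure. Calcein-AM staining, fluorescence 494/517 nm in detection zone; loss-of-signal vs DMSO; cytochalasin D control.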

A short description of experiment [14]: ArunA_Migration_hNC: ArunA Biomedical's Oris Neural Crest (hNC) Cell Migration Assay (AID 2283755). An outline of the steps:
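Human H9-derived neural crest stem cells, 60,000/well on Matrigel, 16 h at 37C, then 72 h chemical exposure after seeding-stopper removal. Migration into detection zone read as calcein-AM fluorescence (ex494/em517), relative to DMSO.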

Experiment [15] in a line: ArunA_NOG_NucleusCount: ArunA Biomedical's Neurite Outgrowth (NOG) Assay for Nucleus Count (AID 2283756). The gist of the method:
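Human H9-derived differentiated neurons were exposed for 48 h right after seeding. Hoechst-stained nuclei gated by size and intensity were counted by automated high-content imaging as viable neurons. Loss of signal vs DMSO.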

The nature of experiment [16]: ArunA_NOG_NeuriteLength: ArunA Biomedical's Neurite Outgrowth (NOG) Assay for Neurite Length (AID 2283757). The gist of the method:
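Differentiated human H9-derived neurons were exposed for 48 h from seeding, then stained with Hoechst and βIII-tubulin. Automated high-content imaging gave total neurite length per valid neuron, counting processes >10 um. Loss of signal was scored versus DMSO.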

Experiment [17] is described as follows: ArunA_NOG_NeuritesPerNeuron: ArunA Biomedical's Neurite Outgrowth (NOG) Assay for Neurites Per Neuron (AID 2283758). An outline of the steps:
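Differentiated human H9-derived neurons exposed to chemicals for 48 h from seeding, then stained with Hoechst and βIII-tubulin/DyLight 488. Automated imaging counted neurites (processes >10 um) per valid neuron; loss of signal versus DMSO scored.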

The nature of experiment [18]: ArunA_NOG_BranchPointsPerNeurite: ArunA Biomedical's Neurite Outgrowth (NOG) Assay for Branch Points Per Neurite (AID 2283759). An outline of the steps:
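Automated image analysis traced neurites (processes >10 um) from valid cell bodies after Hoechst and βIII-tubulin staining. hNN cells from H9 embryonic stem cells, 48 h exposure. Fitted bidirectionally against DMSO.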

Luciferin 4-monooxygenase (Photinus pyralis), sequence (P08659 whole entry, looked up): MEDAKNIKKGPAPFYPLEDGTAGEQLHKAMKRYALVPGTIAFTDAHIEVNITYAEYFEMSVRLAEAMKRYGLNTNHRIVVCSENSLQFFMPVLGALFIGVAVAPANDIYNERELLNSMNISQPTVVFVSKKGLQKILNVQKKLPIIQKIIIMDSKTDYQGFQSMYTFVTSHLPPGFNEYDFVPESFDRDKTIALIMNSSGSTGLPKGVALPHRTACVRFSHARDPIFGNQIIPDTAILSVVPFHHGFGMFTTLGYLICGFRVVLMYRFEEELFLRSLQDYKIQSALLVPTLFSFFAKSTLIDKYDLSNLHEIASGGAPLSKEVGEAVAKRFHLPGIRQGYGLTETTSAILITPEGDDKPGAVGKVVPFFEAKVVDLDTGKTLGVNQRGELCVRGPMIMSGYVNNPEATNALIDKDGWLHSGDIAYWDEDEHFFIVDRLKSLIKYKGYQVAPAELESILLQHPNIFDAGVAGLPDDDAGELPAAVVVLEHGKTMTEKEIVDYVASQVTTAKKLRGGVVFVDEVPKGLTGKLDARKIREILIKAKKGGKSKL

Broadly, the AC50 is the midpoint of the concentration-response curve, whichever way the signal moves. Regarding `Nc1ccc(Cl)cc1N`, the AC50 in [1] was 30.8 µM (active); in [2], 15 µM (active); in [4], 44.8 µM (active); in experiment [5] it was 9.28 µM (active). In addition, the compound was classed as inactive in experiment [3].
Regarding `CCCCCOC(=O)c1ccccc1C(=O)OCCCCC`, the AC50 in experiment [2] was 4.55 µM (active); in experiment [7] it was 19.8 µM (active); in experiment [8], 21.9 µM (active). Besides, the result in [6], in [3], in [4], in experiment [9] and in experiment [10] was inactive.
As for `Clc1ccc(C(c2ccc(Cl)cc2)C(Cl)Cl)cc1`, in experiment [2], the AC50 is 20.3 µM (active). The outcome in experiment [6], in experiment [7], in experiment [8] and in experiment [4] was inactive.
Consider `CCN(CC)CCO`, for which the outcome in experiment [1] and in [4] was inactive.
Regarding `CC(C)(C)C(O)(CCc1ccc(Cl)cc1)Cn1cncn1` (stereo not drawn), the AC50 in experiment [2] was 52 µM (active); in [6], 79.1 µM (active); in experiment [7] it was 30.1 µM (active); in experiment [8], 45 µM (active). Besides, the compound was classed as inactive in experiment [3] and in experiment [4].
Regarding `O=[N+]([O-])c1ccc(Oc2ccc(Cl)cc2Cl)cc1`, the AC50 was 7.79 µM (active) in experiment [2], 68.7 µM (active) in experiment [6], 29.8 µM (active) in experiment [7] and 50 µM (active) in experiment [8]. The result in experiment [4] was inactive.
Take `COc1cc(C=O)cc2c1[C@H](COC(N)=O)[C@]1(OC(C)=O)ON2C[C@H]2[C@@H]1N2C(C)=O`: the outcome in experiment [2] was inactive. Also, the AC50 is 0.00101 µM (active) in experiment [6], 0.0003 µM (active) in experiment [7], 0.000797 µM (active) in experiment [8] and 23.4 µM (active) in experiment [4].
On to `Cc1ccc([N+](=O)[O-])cc1`, for which the call in experiment [1] and in experiment [4] was inactive.
Take `ClC1=C(Cl)C2(Cl)C3C(Cl)C=CC3C1(Cl)C2(Cl)Cl` (stereo not drawn): the outcome in experiment [1] and in experiment [4] was inactive. Besides, in experiment [2], the AC50 was 3.23 µM (active).
For the compound `Brc1ccc(Oc2ccccc2)cc1`, the half-maximal activity concentration (AC50) in [2] is 44.7 µM (active). Also, the outcome in experiment [6], in experiment [7], in experiment [8], in experiment [3] and in [4] was inactive.
With `C1=Cc2cccc3cccc1c23`, the call in [1] and in experiment [4] was inactive.
As for `CCCCOC(=O)c1ccccc1C(=O)OCc1ccccc1`, the concentration at half-maximal activity (AC50) in experiment [2] is 1.55 µM (active); in experiment [7], 32.6 µM (active); in experiment [8], 34.6 µM (active). For the same compound, the result in experiment [6], in [3], in experiment [4], in experiment [5] and in experiment [9] was inactive.
`OCCCBr`: the compound was classed as inactive in experiment [2], in experiment [6], in experiment [7], in experiment [8] and in experiment [4].
Consider `CO[C@@H]1[C@H](OC(=O)NC(=O)CCl)CC[C@]2(CO2)[C@H]1[C@@]1(C)O[C@@H]1CC=C(C)C`, for which the compound was classed as inactive in experiment [1], in [2], in experiment [4], in experiment [12], in experiment [13] and in [15]. Moreover, the compound was called inactive in experiment [16], in experiment [17], in experiment [18] and in experiment [5]. Besides, the AC50 is 0.0844 µM (active) in experiment [6]; 0.039 µM (active) in [7]; 0.0656 µM (active) in [8]; 1.63 nM (active) and 120 nM (active) in experiment [11]; 0.00608 µM (active) in experiment [12]; 22.8 nM (active) and 5 µM (active) in experiment [14].
